Results from the supplement of paper PMC10849652.
About 7,900 targets were measured; listed, in parts, are those with a hit and a random draw of the rest. About 0.6% of all pairs of compound and target were hits.

Compound: C/C(=N\NC(=O)C1=CC(=CC=C1)S(=O)(=O)N2CCOCC2)/C3=C(C=CC(=C3)Cl)O
Assay: log2 fold change, soluble protein after heating vs DMSO (PISA); higher = thermal stabilisation; K562 cells, 10 uM, 30 min; active = over 0.2 and 3.5 SD of the protein, either way, in both replicates (recomputed)
Method in brief: (§1)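 K562 cells at 2×10^6 cells/mL were given 10 μM compound for 30 min. Aliquots then went through 3 min of heating across 48°C-58°C, were pooled, and were extracted in PBS with 0.5% NP-40 at 4°C, and the supernatant after 21,000xg for 90 min was quantified by TMTpro 16plex LC-MS/MS with channel sums equalised. Thermal stability relative to control samples, from duplicates, is given as log2 fold change.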

UniProt P27708, sequence (P27708 whole entry, looked up): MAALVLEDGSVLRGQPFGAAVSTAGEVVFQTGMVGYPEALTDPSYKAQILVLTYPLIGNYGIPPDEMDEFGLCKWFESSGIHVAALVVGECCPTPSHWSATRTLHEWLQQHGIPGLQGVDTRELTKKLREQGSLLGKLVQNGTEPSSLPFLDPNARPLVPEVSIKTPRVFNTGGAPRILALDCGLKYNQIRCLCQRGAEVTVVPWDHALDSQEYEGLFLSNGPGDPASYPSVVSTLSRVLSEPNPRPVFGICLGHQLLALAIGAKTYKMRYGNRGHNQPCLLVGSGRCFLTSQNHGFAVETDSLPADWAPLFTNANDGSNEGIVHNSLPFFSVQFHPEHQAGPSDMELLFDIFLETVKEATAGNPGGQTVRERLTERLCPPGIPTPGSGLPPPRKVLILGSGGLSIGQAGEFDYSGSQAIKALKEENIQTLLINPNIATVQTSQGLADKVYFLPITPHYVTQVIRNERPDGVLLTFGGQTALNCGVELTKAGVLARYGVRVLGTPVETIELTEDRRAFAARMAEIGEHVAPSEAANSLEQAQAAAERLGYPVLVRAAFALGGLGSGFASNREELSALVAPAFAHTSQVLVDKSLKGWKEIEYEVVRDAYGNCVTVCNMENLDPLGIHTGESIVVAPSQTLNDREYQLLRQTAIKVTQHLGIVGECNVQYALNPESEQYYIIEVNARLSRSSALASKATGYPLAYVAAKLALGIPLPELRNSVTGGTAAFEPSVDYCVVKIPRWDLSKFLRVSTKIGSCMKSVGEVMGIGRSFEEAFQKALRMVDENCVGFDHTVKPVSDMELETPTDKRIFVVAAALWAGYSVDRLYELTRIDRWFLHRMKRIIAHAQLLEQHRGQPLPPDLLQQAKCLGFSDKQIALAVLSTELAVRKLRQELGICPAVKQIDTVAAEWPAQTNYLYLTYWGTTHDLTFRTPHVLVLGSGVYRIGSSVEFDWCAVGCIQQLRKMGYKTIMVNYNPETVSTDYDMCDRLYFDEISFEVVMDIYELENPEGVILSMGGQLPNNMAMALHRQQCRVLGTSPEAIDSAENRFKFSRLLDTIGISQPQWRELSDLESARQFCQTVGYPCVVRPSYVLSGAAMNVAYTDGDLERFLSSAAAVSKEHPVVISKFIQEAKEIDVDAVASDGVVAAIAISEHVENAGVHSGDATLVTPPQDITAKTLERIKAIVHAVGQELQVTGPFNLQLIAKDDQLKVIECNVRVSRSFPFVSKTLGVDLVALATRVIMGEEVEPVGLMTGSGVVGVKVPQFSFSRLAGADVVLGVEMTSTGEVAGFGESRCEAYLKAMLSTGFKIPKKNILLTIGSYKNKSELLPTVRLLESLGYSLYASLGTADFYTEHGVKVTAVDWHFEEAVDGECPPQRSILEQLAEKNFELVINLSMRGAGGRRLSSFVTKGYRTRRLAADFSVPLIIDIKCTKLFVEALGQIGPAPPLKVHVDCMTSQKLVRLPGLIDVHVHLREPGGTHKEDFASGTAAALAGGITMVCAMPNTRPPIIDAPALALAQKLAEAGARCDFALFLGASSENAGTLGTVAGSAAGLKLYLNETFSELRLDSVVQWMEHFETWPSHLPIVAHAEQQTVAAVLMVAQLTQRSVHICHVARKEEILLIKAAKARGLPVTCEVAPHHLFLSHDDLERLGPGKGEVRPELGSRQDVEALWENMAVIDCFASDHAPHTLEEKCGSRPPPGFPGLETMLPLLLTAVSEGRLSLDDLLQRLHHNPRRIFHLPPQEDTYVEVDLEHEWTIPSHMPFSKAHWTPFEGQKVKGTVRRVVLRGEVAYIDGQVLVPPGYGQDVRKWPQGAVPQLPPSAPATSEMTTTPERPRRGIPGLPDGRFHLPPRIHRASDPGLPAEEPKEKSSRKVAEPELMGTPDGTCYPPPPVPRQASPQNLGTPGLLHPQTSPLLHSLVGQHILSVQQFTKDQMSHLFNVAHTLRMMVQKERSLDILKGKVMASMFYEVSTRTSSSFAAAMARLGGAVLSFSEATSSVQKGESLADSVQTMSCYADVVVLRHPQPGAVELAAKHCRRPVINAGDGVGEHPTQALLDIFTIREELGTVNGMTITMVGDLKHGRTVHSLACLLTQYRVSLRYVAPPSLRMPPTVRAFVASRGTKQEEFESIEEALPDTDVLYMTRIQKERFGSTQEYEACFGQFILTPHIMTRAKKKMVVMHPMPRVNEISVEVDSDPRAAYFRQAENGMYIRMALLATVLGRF
UniProt Q86X95, sequence (Q86X95 whole entry, looked up): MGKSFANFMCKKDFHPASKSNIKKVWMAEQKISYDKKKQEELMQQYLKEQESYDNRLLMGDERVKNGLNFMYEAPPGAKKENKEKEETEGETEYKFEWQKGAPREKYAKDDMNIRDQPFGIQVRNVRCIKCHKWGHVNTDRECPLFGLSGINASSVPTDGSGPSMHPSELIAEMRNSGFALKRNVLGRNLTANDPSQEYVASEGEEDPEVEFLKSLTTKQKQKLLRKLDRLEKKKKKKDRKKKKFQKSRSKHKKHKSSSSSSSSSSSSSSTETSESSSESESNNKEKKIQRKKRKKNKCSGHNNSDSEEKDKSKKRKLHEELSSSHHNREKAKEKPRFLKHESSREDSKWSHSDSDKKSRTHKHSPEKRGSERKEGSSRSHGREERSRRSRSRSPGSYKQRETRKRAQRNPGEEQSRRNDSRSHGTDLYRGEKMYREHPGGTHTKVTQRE
UniProt P08962, sequence (P08962 whole entry, looked up): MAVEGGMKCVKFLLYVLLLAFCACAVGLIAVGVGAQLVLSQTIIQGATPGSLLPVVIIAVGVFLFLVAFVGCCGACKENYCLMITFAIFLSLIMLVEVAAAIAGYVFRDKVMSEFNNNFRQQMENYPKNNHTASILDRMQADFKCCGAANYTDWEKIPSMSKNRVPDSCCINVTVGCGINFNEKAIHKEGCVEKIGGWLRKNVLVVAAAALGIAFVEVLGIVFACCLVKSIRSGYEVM
UniProt Q13901, sequence (Q13901 whole entry, looked up): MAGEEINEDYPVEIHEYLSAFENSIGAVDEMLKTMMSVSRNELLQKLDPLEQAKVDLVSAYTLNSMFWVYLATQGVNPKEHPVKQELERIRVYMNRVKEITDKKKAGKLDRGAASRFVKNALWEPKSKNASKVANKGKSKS
UniProt P46109, sequence (P46109 whole entry, looked up): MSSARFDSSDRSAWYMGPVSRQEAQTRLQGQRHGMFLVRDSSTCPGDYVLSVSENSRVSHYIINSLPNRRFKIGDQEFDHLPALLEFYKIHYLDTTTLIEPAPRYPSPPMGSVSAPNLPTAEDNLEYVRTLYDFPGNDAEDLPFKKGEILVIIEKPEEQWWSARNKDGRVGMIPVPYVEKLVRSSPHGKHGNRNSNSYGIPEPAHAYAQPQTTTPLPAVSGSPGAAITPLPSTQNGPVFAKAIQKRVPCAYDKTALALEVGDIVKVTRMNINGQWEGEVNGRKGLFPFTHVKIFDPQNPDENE
UniProt Q01459, sequence (Q01459 whole entry, looked up): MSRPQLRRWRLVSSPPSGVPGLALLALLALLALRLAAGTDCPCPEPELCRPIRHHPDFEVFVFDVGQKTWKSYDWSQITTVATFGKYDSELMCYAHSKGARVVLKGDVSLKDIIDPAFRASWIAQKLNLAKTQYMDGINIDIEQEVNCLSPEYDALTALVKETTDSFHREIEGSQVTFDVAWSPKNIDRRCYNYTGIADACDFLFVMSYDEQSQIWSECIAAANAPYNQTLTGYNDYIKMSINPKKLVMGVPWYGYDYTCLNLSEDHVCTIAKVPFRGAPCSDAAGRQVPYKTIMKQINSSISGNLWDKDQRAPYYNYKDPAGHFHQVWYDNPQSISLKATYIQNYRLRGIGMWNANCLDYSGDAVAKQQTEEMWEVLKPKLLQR
UniProt Q16740, sequence (Q16740 whole entry, looked up): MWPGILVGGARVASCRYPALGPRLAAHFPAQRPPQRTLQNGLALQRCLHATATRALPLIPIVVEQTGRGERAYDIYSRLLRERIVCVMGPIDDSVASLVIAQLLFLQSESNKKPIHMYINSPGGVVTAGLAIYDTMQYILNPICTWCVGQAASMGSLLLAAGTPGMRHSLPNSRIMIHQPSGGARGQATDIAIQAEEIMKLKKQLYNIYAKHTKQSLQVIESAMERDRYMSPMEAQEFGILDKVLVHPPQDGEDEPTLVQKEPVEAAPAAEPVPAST
UniProt Q5JTJ3, sequence (Q5JTJ3 whole entry, looked up): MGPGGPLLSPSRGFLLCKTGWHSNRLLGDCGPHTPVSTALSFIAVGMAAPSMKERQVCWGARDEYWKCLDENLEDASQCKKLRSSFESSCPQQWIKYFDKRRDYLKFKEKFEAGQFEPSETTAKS
UniProt Q8NHZ8, sequence (Q8NHZ8 whole entry, looked up): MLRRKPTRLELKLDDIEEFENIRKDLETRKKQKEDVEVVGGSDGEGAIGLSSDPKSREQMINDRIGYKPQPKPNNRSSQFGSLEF
UniProt Q9BT78, sequence (Q9BT78 whole entry, looked up): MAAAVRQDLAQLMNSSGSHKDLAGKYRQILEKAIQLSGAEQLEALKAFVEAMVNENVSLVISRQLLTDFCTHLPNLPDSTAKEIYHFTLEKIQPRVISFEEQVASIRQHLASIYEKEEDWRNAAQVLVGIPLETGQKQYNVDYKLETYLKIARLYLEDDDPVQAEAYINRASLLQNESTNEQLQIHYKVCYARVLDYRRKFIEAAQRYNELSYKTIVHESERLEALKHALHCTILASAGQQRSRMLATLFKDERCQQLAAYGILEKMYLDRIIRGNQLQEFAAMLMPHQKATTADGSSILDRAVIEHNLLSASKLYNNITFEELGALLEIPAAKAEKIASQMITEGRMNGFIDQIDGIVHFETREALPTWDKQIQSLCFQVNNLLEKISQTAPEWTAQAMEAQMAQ
UniProt Q00534, sequence (Q00534 whole entry, looked up): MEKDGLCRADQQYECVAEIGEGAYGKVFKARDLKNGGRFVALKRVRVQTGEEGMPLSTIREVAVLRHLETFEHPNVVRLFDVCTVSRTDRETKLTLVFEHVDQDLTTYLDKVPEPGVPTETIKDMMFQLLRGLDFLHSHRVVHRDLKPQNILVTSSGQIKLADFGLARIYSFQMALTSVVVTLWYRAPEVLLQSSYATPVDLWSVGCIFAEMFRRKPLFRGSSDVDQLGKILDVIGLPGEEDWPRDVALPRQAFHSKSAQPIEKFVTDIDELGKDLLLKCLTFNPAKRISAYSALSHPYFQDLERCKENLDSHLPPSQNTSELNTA

log2 fold change, inactive:
CDC26 (UniProt Q8NHZ8) 0.16
CRTC2 (UniProt Q53ET0) 0.151
C1D (UniProt Q13901) -0.078
COA6 isoform 2 (UniProt Q5JTJ3) 0.022
CRKL (UniProt P46109) -0.002
CPT1A (UniProt P50416) 0.042
CCAR2 isoform 2 (UniProt Q8N163) 0.063
CIR1 (UniProt Q86X95) -0.035
CTBS (UniProt Q01459) -0.008
CLUH, A0A494C0R8 -0.081
CAD (UniProt P27708) 0.042
CLPP (UniProt Q16740) 0.013
CD63 (UniProt P08962) 0.024
COPS4 (UniProt Q9BT78) 0.061

Compound: C1=CC(=C(C=C1Cl)C2=NC3=NC=CN=C3C(=N2)NC4=CC=NC=C4)F
Assay: as above
Method in brief: as §1

log2 fold change, inactive:
CDC37L1 (UniProt Q7L3B6) -0.007
CCNB1 (UniProt P14635) 0.03
CIT isoform 4 (UniProt O14578) -0.044
CALCOCO2 isoform 4 (UniProt Q13137) -0.08
CLCN3 isoform 2 (UniProt P51790) 0.059
CHCHD2 (UniProt Q9Y6H1) 0.092
CCNH (UniProt P51946) 0.034
CRK (UniProt P46108) -0.002
CHCHD1 (UniProt Q96BP2) -0.048
CALB1 (UniProt P05937) 0.067
CDK6 (UniProt Q00534) -0.053
COASY isoform 2 (UniProt Q13057) 0.042
CHD3 isoform 3 (UniProt Q12873) 0.005
CHCHD4 isoform 2 (UniProt Q8N4Q1) -0.045
CASP3 (UniProt P42574) 0.238
CSNK2B (UniProt P67870) -0.017
CSTF3 (UniProt Q12996) -0.003
C4orf33 (UniProt Q8N1A6) 0.052
COCH (UniProt O43405) -0.044
CD53 (UniProt P19397) 0.059
CD55 isoform 7 (UniProt P08174) -0.031
CLASP2 isoform 3 (UniProt O75122) 0.066
CDC26 (UniProt Q8NHZ8) -0.046
CRTC2 (UniProt Q53ET0) 0.039
C1D (UniProt Q13901) -0.01
COA6 isoform 2 (UniProt Q5JTJ3) 0.045
CRKL (UniProt P46109) 0.014
CPT1A (UniProt P50416) -0.111
CCAR2 isoform 2 (UniProt Q8N163) 0.033
CIR1 (UniProt Q86X95) -0.254
CTBS (UniProt Q01459) -0.1
CLUH, A0A494C0R8 0.253
CAD (UniProt P27708) -0.014
CLPP (UniProt Q16740) -0.069
CD63 (UniProt P08962) -0.045
COPS4 (UniProt Q9BT78) 0.13

Compound: C1=CC(=CC=C1C2=NC3=C(N2)C=C(C=C3)C(=O)N)OC4=CC=C(C=C4)Cl
Assay: as above
Method in brief: as §1

log2 fold change, inactive:
CDC37L1 (UniProt Q7L3B6) -0.035
CCNB1 (UniProt P14635) 0.044
CIT isoform 4 (UniProt O14578) 0
CALCOCO2 isoform 4 (UniProt Q13137) 0.059
CLCN3 isoform 2 (UniProt P51790) 0.044
CHCHD2 (UniProt Q9Y6H1) 0.049
CCNH (UniProt P51946) -0.016
CRK (UniProt P46108) -0.012
CHCHD1 (UniProt Q96BP2) 0.027
CALB1 (UniProt P05937) 0.032
CDK6 (UniProt Q00534) 0.02
COASY isoform 2 (UniProt Q13057) -0.067
CHD3 isoform 3 (UniProt Q12873) -0.062
CHCHD4 isoform 2 (UniProt Q8N4Q1) -0.036
CASP3 (UniProt P42574) 0.006
CSNK2B (UniProt P67870) -0.007
CSTF3 (UniProt Q12996) 0.015
C4orf33 (UniProt Q8N1A6) 0.138
COCH (UniProt O43405) 0.007
CD53 (UniProt P19397) -0.006
CD55 isoform 7 (UniProt P08174) 0.036
CLASP2 isoform 3 (UniProt O75122) 0.032
CDC26 (UniProt Q8NHZ8) 0.034
CRTC2 (UniProt Q53ET0) 0.035
C1D (UniProt Q13901) -0.011
COA6 isoform 2 (UniProt Q5JTJ3) 0.007
CRKL (UniProt P46109) -0.02
CPT1A (UniProt P50416) 0.008
CCAR2 isoform 2 (UniProt Q8N163) -0.014
CIR1 (UniProt Q86X95) 0.055
CTBS (UniProt Q01459) -0.023
CLUH, A0A494C0R8 -0.107
CAD (UniProt P27708) -0.003
CLPP (UniProt Q16740) 0.037
CD63 (UniProt P08962) -0.089
COPS4 (UniProt Q9BT78) -0.004
